# Source: PubChem BioAssay
# p53 reactivator: mutant p53 re-activation in reporter cells. H1299 p53-A138V BP100-luciferase reporter, luminescence, 24 h. Potency, µM (doses to about 92.2 µM), for the others: at the top dose activity change, positive = activation, most hits filed as activators. actives 0.063% (n = 320,000); further: % of control where 0% means no effect; nearly all actives have a fitted effect of over 45% in size
#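 H1299 (p53-null), stable ts p53-A138V + BP100-Luc; 1000 cells/well, Opti-MEM/10% FBS; cpd 4 pt, 1:5; 24 h, 37 deg C, 5% CO2; detection reagent 10 min RT; luminescence.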
# Rab9 promoter act: activators of Rab9 promoter; Huh7 Rab9 promoter-luciferase reporter, luminescence, 24 h; Potency, µM (series often up to 9.22 µM), inactives show at the top dose activation, negative = inhibition, actives largely listed as activators; actives 2.8% (n = 320,000); further: % of control where 0% means no effect; nearly all actives have a fitted effect of over 60% in size
#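 Cell-based reporter: Huh7 stable for Rab9 promoter-driven luciferase, plated in reduced-serum medium with 10% FBS at 1500 cells/well, compound-treated 24 h at 37 °C, luminescence read after 10 min reagent.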
# FLuc counter: counter-screen for miR-21 project: firefly luciferase inhibitors or activators | AID 588342 | actives 6.9% (n = 360,000) | Potency, µM (highest dose often 57.5 µM), for the others: at the top dose activity change, negative = inhibition, usual class: inhibitors | purified FLuc, Km substrates, luminescence inhibition | P08659;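 further: plate controls were vehicle for no effect and reference inhibitor for full effect; nearly all actives have a fitted effect of over 55% in size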
# Target sequence (P08659 whole entry, looked up): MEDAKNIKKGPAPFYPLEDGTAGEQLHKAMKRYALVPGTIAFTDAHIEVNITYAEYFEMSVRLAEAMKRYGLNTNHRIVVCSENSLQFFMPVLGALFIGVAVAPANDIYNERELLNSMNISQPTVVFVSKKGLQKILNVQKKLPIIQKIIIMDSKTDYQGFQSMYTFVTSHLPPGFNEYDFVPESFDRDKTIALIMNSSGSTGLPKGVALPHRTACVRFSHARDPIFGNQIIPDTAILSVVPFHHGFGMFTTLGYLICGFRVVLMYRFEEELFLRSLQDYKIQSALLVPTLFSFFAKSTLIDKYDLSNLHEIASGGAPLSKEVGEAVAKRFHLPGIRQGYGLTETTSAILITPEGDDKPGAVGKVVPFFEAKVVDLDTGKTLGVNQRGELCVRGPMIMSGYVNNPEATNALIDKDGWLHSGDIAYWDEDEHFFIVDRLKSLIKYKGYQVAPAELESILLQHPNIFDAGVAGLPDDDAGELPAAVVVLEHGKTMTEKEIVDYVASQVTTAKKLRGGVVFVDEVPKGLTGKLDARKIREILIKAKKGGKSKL
#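 Biochemical qHTS of compounds, final roughly 60 µM downward over six points, against 10 nM purified firefly luciferase using Km concentrations of substrates (10 uM D-luciferin, 10 uM ATP) in Tris acetate pH 7.5 buffer; luminescence output.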
# NPC1 prom act: activators of NPC1 promoter; Huh7 NPC1 promoter luciferase reporter, 24 h; Potency, µM (series often up to 9.22 µM), for the others: at the top dose activation, actives largely listed as activators; actives 2.4% (n = 320,000); further: % of control where 0% means no effect; nearly all actives have a fitted effect of over 60% in size
#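 NPC1 promoter–luciferase Huh7 cells; 24 h compound; luminescence.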
# ELG1 genotoxic: genotoxicity induction in ELG1-luciferase HEK293T cells; HEK293T ELG1-luciferase reporter, luminescence, 16 h; Potency, µM (doses to about 46 µM), for inactives: at the top dose activity change, positive = activation, actives largely listed as activators; actives 1.3% (n = 330,000); AID 504466; further: % of control where 0% means no effect; nearly all actives have a fitted effect of over 60% in size
#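 Screening used a luciferase reporter fused to human ELG1 in HEK293T cells. Luminescence was read on a CCD plate imager after 16 hr exposure and 30 min ONE-Glo incubation.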
# SMN2 splice up: enhancers of SMN2 splice variant expression; HEK293 SMN2-luciferase splicing reporter, luminescence, 30-36 h; Potency, µM (titrated, usually from 46.1 µM), for inactives: at the top dose activity change, positive = activation, actives largely listed as activators; actives 2.8% (n = 210,000); AID 1458; further: % of control where 0% means no effect; nearly all actives have a fitted effect of over 55% in size
#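 HEK293 cells carry an SMN2 minigene-luciferase reporter in which exon 7 inclusion puts luciferase in frame. Cells were seeded at 2000 cells/well, attached for 10-12 hours, then exposed to compounds for 30-36 hours at 37C before ONE-Glo luminescence.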
# An asterisk follows results filed as active; ? = inconclusive; . = no result shown; [ ] = another dose, or the depositor's remark. Shown are actives, neighbours in structure and some others; about 7.4% of the full set was active somewhere. The call rests on the fitted dose curve; in most records, active means well fitted curve in the direction sought with a large enough effect; inconclusive means small, poorly fitted or top-dose-only effect, or another doubt; inactive means no such curve, though single readings can be large; an effect the other way counts as inactive or inconclusive. Potency means the concentration at half of the fitted maximal effect.
SMILES,p53 reactivator,Rab9 promoter act,FLuc counter,NPC1 prom act,ELG1 genotoxic,SMN2 splice up
COc1ccc2c(c1)cc(C(=O)N/N=C/c1c(O)c(C(=O)O)cc3ccccc13)n2C,4.3%,0.1%,2.39µM*,-0.4%,1.8%,.
Cc1nc(-c2ccccc2)nc2sc(C(=O)c3ccc(F)cc3)c(N)c12,1.6%,-3.9%,5.4%,2.7%,6.3%,.
CCc1c(C)nc(SCC(N)=O)c(C#N)c1C,-1.6%,7.2%,3.8%,-0.2%,-0.2%,2.4%
COc1ccc(NC(=S)N/C(=N/CS(=O)(=O)c2ccccc2)c2ccccc2)cc1,?,?,2.69µM*,2.82µM*,?,13.4%
CN(C)c1ccc(C(=O)OCC(=O)NCCNC(=O)COC(=O)c2ccc(N(C)C)cc2)cc1,23.9%,1.41µM*,4.78µM*,3.98µM*,?,.
C[C@H]1CCCC=CC2C[C@H](OC(=O)CN(C)C)C[C@@H]2[C@@H](O)/C=C\C(=O)O1 (some centres undefined),.,.,.,.,.,-37.0%[9.22 µM]
COc1ccccc1NC(=O)COC(=O)C1CCCC1,-7.1%,.,.,.,1.6%,.
COc1cccc(C2C(C(=O)c3cc4ccccc4o3)=C(O)C(=O)N2CCN2CCOCC2)c1 (centres undefined),1.1%,4.0%,0.1%,6.5%,1.9%,.
COc1ccc(-n2nc([N+](=O)[O-])c(=NCc3ccco3)n2O)cc1,?,1.41µM*,?,3.55µM*,?,.
COc1c(C)cccc1C(=O)Nc1ccc(-c2nc3ccccc3s2)c(Cl)c1,.,.,-7.4%,.,.,13.4%
O=C1ON=C(c2ccccc2[N+](=O)[O-])/C1=C/c1cccc([N+](=O)[O-])c1O,?,3.2%,1.3%,-1.3%,-0.6%,.
COc1cccc(CC2(CO)CCCN(Cc3ccc(CO)o3)C2)c1 (centres undefined),-0.2%,0.1%,1.7%,-3.8%,-2.4%,.
CC1CCc2noc(NC(=O)c3ccccc3[N+](=O)[O-])c2C1 (centres undefined),.,.,-6.3%,.,.,-2.5%
COc1ccc(C2=NN(CC(=O)NCCc3ccc(OC)c(OC)c3)C(=O)CC2)cc1,.,.,-0.6%,.,.,.
CC(=O)Nc1ccc(NC(=O)CCN2C(=O)c3ccccc3C2=O)cc1,9.0%,-8.7%,-4.3%,5.1%,-6.5%,.
Cc1cccc(N/C=C/C(=O)c2cccs2)c1C,126.0%,?,0.338µM*,29.2%,1.84µM*,2µM*
C[C@@H](CN(C)C[C@H]1C(=O)O[C@@H]2C[C@@]3(C)CCC[C@]4(CO4)C3CC21)[C@H](O)c1ccccc1 (some centres undefined),.,.,.,.,.,0.0%
CC1CN/C(=C\C(=O)c2ccccc2)C(=O)N1 (centres undefined),6.2%,3.98µM*,12µM*,2.82µM*,?,10µM*
O=C(Nc1cccc(Cl)c1)Nc1sccc1-c1nc2ccccc2s1,1.5%,2.7%,13.5µM*,8.7%,-5.0%,.
COC(=O)N1CCC2(CCCN(Cc3ccc(C#N)cc3)C2)CC1,.,.,.,.,.,-9.0%
O=C(Nc1sc2c(c1C(=O)O)CCCCC2)c1ccccc1,1.5%,0.891µM*,4.78µM*,2.82µM*,-2.3%,.
CC1CN/C(=C\C(=O)c2ccc(Cl)cc2)C(=O)N1 (centres undefined),41.0%,0.501µM*,2.39µM*,0.398µM*,?,3.16µM*
Clc1ccc(-c2cnc3ccccc3n2)cc1,?,3.98µM*,4.78µM*,3.16µM*,?,12.6µM*
Cc1ccc(C(=O)N/C(=C/c2ccc(N(C)C)cc2)C(=O)NCC2CCCO2)cc1 (centres undefined),-2.4%,5.4%,-1.8%,0.0%,11.0%,.
O=C(NC1CCCC1)c1noc2c1CCCCC2,23.3%,?,?,?,14.1µM*,10µM*
SMILES,p53 reactivator,Rab9 promoter act,FLuc counter,NPC1 prom act,ELG1 genotoxic,SMN2 splice up
CNC(=O)[C@]1(C)C[C@H]1[C@H](NC(=O)[C@]1(C)C[C@H]1[C@H](NC(=O)[C@]1(C)C[C@H]1[C@H](NC(=O)[C@]1(C)C[C@H]1[C@H](NC(=O)OCc1ccccc1)c1ccccc1)c1ccccc1)c1ccccc1)c1ccccc1,.,.,.,.,.,-4.3%
Cc1ccc(NC(=O)Nc2nnc(SCC(=O)N3CCC(C)CC3)s2)cc1,.,.,19µM*,.,.,.
COc1cccc(NC(=O)CSc2nnc(NC(=O)C3CC3)s2)c1,-2.8%,1.8%,-18.8%,-1.8%,0.4%,.
O=[N+]([O-])c1cc(/C=N/O)ccc1N1CCCC1,0.7%,2.1%,-5.3%,0.3%,-9.9%,14.5%
Cc1cccc(-n2ncc3c(Nc4c(C)cc(C)cc4C)ncnc32)c1,.,.,-9.0%,.,.,.
CCOc1ccc(NC(=O)c2nc3nc(C)cc(C(F)F)n3n2)cc1,.,.,-10.1%,.,.,1.0%
COc1ccc(/C=C/C(=O)c2ccc[nH]2)cc1OC,?,3.16µM*,12µM*,?,20.6µM*,?
CCOC(=O)c1sc(N2N=C(C)C(N=Nc3cccc(C)c3)C2=O)nc1C (centres undefined),-0.6%,14.8%,6.75µM*,20.8%,-2.7%,.
COC1=C/C(=C/c2c(O)c(C#N)c3ccccn23)C=CC1=O,17.7%,-0.4%,15.1µM*,-1.9%,14.7%,.
COc1ccc(C(=O)CN2C(=O)c3ccccc3C2=O)cc1,12.9%,26.8%,16.9µM*,?,10.5%,.
Cc1nnc(SCc2ccccc2Cl)c2cc3occc3n12,.,.,16.9µM*,.,.,.
O=C(/C=C/c1cn(-c2ccccc2)nc1-c1ccccc1)Nc1ccc(C(=O)O)cc1,19.2%,?,0.849µM*,24.4%,4.1%,.
O=C(N/N=C/c1ccccc1[N+](=O)[O-])c1ccc(CN2CCOCC2)cc1,21.0%,5.2%,?,2.6%,1.7%,-1.1%[1.84 µM]
O=C(COc1ccc(Cl)cc1Br)NC(=O)NC1CCCC1,?,3.16µM*,6.01µM*,3.55µM*,?,.
COc1ccc(C(=O)CNc2ccccc2Br)cc1,?,?,7.57µM*,?,?,.
Cc1ccc(NC(=O)CCn2c(=O)c3cccn3c3ccccc32)cc1C,0.7%,-2.1%,?,-4.6%,-4.3%,.
O=[N+]([O-])c1nn(-c2ccc3c(c2)OCCO3)n(O)c1=NCc1ccccc1Cl,?,?,6.01µM*,?,?,12.6µM*
Cc1nc(C)c(-c2csc(Nc3ncccc3C)n2)s1,?,1.26µM*,6.75µM*,2.51µM*,?,.
O=C(Nc1ccc(-c2cn3ccsc3n2)cc1)C1CCCC1,?,3.16µM*,1.35µM*,3.98µM*,1.84µM*,?
COc1ccc(-c2nc3ccccc3o2)cc1NC(=O)c1cccc2c(Cl)cccc12,.,.,-3.1%,.,.,0.7%
